Test results: PubChem BioAssay AID504834 (National Center for Advancing Translational Sciences (NCATS), 2011)
Among all 320,000 compounds or so, about 22,000 (6.9%) were called active. About 27% were inconclusive and are not listed. The entries come from a sample that favours actives as a whole. Unmarked numbers belong to inactive results. The call rests on the fitted dose curve; in most records, active means well fitted inhibition curve with a large enough effect; inconclusive means small, poorly fitted or top-dose-only effect, or another doubt; inactive means no such curve, though single readings can be large or run the other way.

assay: Primary qHTS for delayed death inhibitors of the malarial parasite plastid, 96 hour incubation; settings: P. falciparum luciferase reporter growth; series mostly up to 28.7 µM; activity change, negative = inhibition: at the top concentration
From the text: The goal of this screen is to discover new antimalarial compounds that act by inhibiting the development of the apicoplast in the malarial parasite Plasmodium falciparum. The biochemical processes that make this organelle essential for erythrocytic stage parasites are not well understood. However, antibiotics such as azithromycin and tetracycline, which target the apicoplast translational machinery, have a potent antimalarial effect.
We have developed a cell-based assay that measures parasite growth based on the expression of an integrated copy of a firefly luciferase reporter. To detect small molecules that cause this "delayed death" phenotype, erythrocytes infected with the luciferase-expressing parasites were incubated with compounds for either one or two generations, corresponding to 48 and 96 hours, respectively. Compounds that inhibit parasite growth in the second generation, but not the first, should be enriched in antimalarials that target the apicoplast. Growth inhibition is detected by a decrease in luciferase activity.
Assay Provider: David Fidock and Eric Ekland, Columbia University
Keywords: NIH Roadmap, MLPCN, MLI, MLSMR, qHTS, NCGC, qHTS, malaria, luciferase, viability
Four microliters of infected erythrocytes (2% hematocrit, 0.05% parasitemia final concentration) in culture medium were dispensed and the plates incubated for 96 hours at 37 C in 5% CO2. Two microliters of luciferase detection reagent was added and luminescence was detected by a ViewLux (PerkinElmer) reader.
On the % scale 0 is the no-effect control and ±100 the full control effect; potency means the concentration at half of the fitted maximal effect.

| SMILES | activity change, negative = inhibition [%] | Potency |
| --- | --- | --- |
| CCOC(=O)C1(Cc2cccc(OC)c2)CCCN(C(=O)CCSC)C1 (stereo not drawn) | – | 0.37 µM (active) |
| COc1ccc(C(=O)N(Cc2ccccc2)c2ccc(C)cc2)cc1S(=O)(=O)N1CCOCC1 | -68.2 | – |
| COc1ccc(NC(=O)CN(C)C(=O)c2n[nH]c3ccccc23)cc1 | 82.2 | – |
| CCOc1ccc(NC(=O)Nc2ccc(N(C)C(C)=O)cc2)cc1 | – | 16.5 µM (active) |
| O=C(CN1CCCCC1)Nc1ccccc1Cl | 15.1 | – |
| Cc1cc(OCCCCOc2ccc(C#N)cc2)ccc1[N+](=O)[O-] | 12.6 | – |
| COc1ccc(CNC(=O)C2CCN(S(=O)(=O)c3ccc(SC)cc3)CC2)cc1 | 2.03 | – |
| O=C(CN(Cc1ccc(Br)cc1)S(=O)(=O)c1ccccc1)NCc1ccncc1 | 16.3 | – |
| COc1ccc(N=C(C)c2sc3ccccc3c2O)cc1 | 166 | – |
| Cc1ccccc1CNC(=O)CCC(=O)N1Cc2ccccc2Oc2ncccc21 | – | 11.7 µM (active) |
| COC(=O)c1c(NC(=O)CCN2CCOCC2)sc2c1CCCC2 | 23.4 | – |
| CCC(C)(C)NC(=O)C(c1ccc(O)cc1)N(Cc1ccco1)C(=O)CCC(=O)Nc1ccccn1 (stereo not drawn) | -2.26 | – |
| COc1cccc(CSc2nc3nc(C)cc(C)n3n2)c1 | -2.95 | – |
| COc1ccc(N2CC(NS(=O)(=O)c3ccc4ccccc4c3)CC2=O)cc1 (stereo not drawn) | 31.1 | – |
| Oc1ccc(N=Nc2nccs2)c(O)c1 | – | 11.7 µM (active) |
| CCOC(=O)c1ccccc1NC(=O)COC(=O)C(Cc1c[nH]c2ccccc12)NC(C)=O (stereo not drawn) | 6.94 | – |
| O=[N+]([O-])c1ccc(N=Cc2c(O)ccc3ccccc23)cc1 | 17.6 | – |
| CCOC(=O)CSc1nc2sc3c(c2c(=O)[nH]1)CC(C)(C)OC3 | 8.53 | – |
| COc1cccc(NC(=O)N2C3CCCC2CC(NC(C)=O)C3)c1 (stereo not drawn) | -17.1 | – |
| CN(C(=O)COC(=O)CNC(=O)C12CC3CC(CC(C3)C1)C2)c1ccccc1 | 9.76 | – |
| O=C(CCNC(=O)c1ccccc1)Nc1nc2ccccc2s1 | 80.1 | – |
| CC(C)(C)C1CCc2c(sc3nc(SCC(N)=O)nc(N)c23)C1 (stereo not drawn) | – | 9.28 µM (active) |
| Cc1ccc(C(=O)NCC(=O)OCC(=O)Nc2cccc(S(=O)(=O)N3CCCC3)c2)cc1C | 32.5 | – |
| NNC(=O)c1ccc(COCC(F)(F)C(F)F)cc1 | -23.4 | – |
| COc1ccc(OCCCC(=O)NCCc2ccccc2)cc1 | 370 | – |
| CN(CC(=O)NNC(=O)CNC(=O)c1ccccc1Cl)S(=O)(=O)c1ccc(Cl)cc1 | 16.9 | – |
| O=c1cc(CO)oc(CN2CCC(Cc3ccccc3)CC2)c1O | -8.24 | – |

| SMILES | activity change, negative = inhibition [%] | Potency |
| --- | --- | --- |
| S=C1Nc2cc(Cl)ccc2Sc2ccccc21 | 16.5 | – |
| CCOC(=O)c1c(C)[nH]c(C)c1S(=O)(=O)NCCCc1ccco1 | -4.17 | – |
| Cc1oc(-c2cccc(Cl)c2)[n+]([O-])c1C | – | 5.22 µM (active) |
| CC1(C)COC(c2cccn2Cc2ccccc2Cl)=N1 | – | 9.28 µM (active) |
| COc1cccc(N(CC(=O)NC2CCCC2)C(=O)Cn2nnc(-c3ccc(C)cc3)n2)c1 | 13.2 | – |
| O=C(c1ccccc1F)N1CCN(S(=O)(=O)c2ccc(Br)cc2)CC1 | -20 | – |
| CCc1nnc(NC(=O)CSc2nnc(Cc3ccccc3)n2-c2ccc(OC)cc2)s1 | 39.7 | – |
| CSC1=NCCN1C(=O)Cc1cccc2ccccc12 | 0.0301 | – |
| CN1CCN(C(=O)C(=O)c2cn(CC(=O)N3CCCC3)c3ccccc23)CC1 | -2.05 | – |
| CCOc1ccc(CN2CCN(Cc3c[nH]c4ccccc34)CC2)cc1 | 0 | – |
| CCOc1ccc(NC(=O)CN(C)C(=O)CCSc2ccc(F)cc2)cc1OCC | -18.2 | – |
| COc1ccc(C(=O)NCC(=O)N/N=C/c2ccc([N+](=O)[O-])s2)cc1OC | -64.3 | – |
| COc1cc(OC)c(NC(=O)C2CCCN2C(=O)OCc2ccccc2)cc1Cl (stereo not drawn) | -25.4 | – |
| CC(=O)Nc1ccc(NC(=O)C2CCCN2S(=O)(=O)c2cccc(C(F)(F)F)c2)cc1 (stereo not drawn) | 6.66 | – |
| CS(=O)(=O)Nc1cccc(C2=NN(C(=O)c3cccc(F)c3)C(c3cccs3)C2)c1 (stereo not drawn) | 23.1 | – |
| COc1ccccc1N1CCN(S(=O)(=O)c2ccc(Cl)cc2)CC1 | -24.6 | – |
| O=C(/C=C(O)/C=C/c1ccc(O)cc1)/C=C/c1ccc(O)cc1 | 34.9 | – |
| CC1CCCCC1NC(=O)/C(C#N)=C/C=C/c1ccccc1[N+](=O)[O-] (stereo not drawn) | – | 11.7 µM (active) |
| O=C(NNC(=O)c1cc(S(=O)(=O)N2CCCCC2)ccc1Cl)c1ccccc1O | -25.4 | – |
| CC(C)COc1ccc(C(=O)OCC(=O)NCCC2=CCCCC2)cc1 | -3.54 | – |
| CCC(CC)C(=O)Nc1cccc(C(=O)N2CCCC2)c1 | – | 8.28 µM (active) |
| CCS(=O)(=O)N1CCN(C(=O)c2cccs2)CC1 | – | 4.65 µM (active) |
| O=C(CCS(=O)(=O)c1ccccc1)NC1CCCC1 | 8.16 | – |
| OC(c1ccccc1)C(CN1CCOCC1)c1ccccc1 (stereo not drawn) | -25.2 | – |
| Cc1cc(NC(=O)c2ccccc2C)no1 | -28.3 | – |
| CC(C)CC(=O)Nc1nnc(S(=O)(=O)N(C)c2ccc(Cl)cc2)s1 | 0 | – |
